# Results taken from the supplement of paper PMC13380429.
# Values without a mark were called inactive.
# Tested on: Vero E6 infected with SARS-CoV-2
# Assay: inhibition of SARS-CoV-2 cytopathic effect; higher = more antiviral protection, active = above 15
# Conditions: 100 nM; 48 h
row,Structure (SMILES),inhibition of SARS-CoV-2 cytopathic effect
1,CCCOc1ccc2[nH]c(NC(=O)OC)nc2c1 [oxibendazole],-0.63%
2,O=C(O)C(Cl)Cl [dichloroacetate],2.35%
3,O=C(O)c1ccc(OCCn2ccnc2)cc1 [dazoxiben],3.5%
4,C[C@@H](NCc1cc(Br)cc2nc(O)c(O)nc12)P(=O)(O)O,-0.39%
5,CC[C@H](C)[C@H](N)C1=N[C@H](C(=O)N[C@@H](CC(C)C)C(=O)N[C@H](CCC(=O)O)C(=O)N[C@H](C(=O)N[C@H]2CCCCNC(=O)[C@H](CC(N)=O)NC(=O)[C@@H](CC(=O)O)NC(=O)[C@H](Cc3cnc[nH]3)NC(=O)[C@@H](Cc3ccccc3)NC(=O)[C@H]([C@@H](C)CC)NC(=O)[C@@H](CCCN)NC2=O)[C@@H](C)CC)CS1 [bacitracin],-2.3%
6,CCOc1ccc(NC(=S)N2CCC(C(O)(c3ccccc3)c3ccccc3)CC2)cc1,-2.48%
7,CCN1CCN(Cc2ccc(-c3cc4c(N[C@H](C)c5ccccc5)ncnc4[nH]3)cc2)CC1,-1.71%
8,C[C@](O)(COc1ccc(C#N)cc1)C(=O)Nc1ccc(C#N)c(C(F)(F)F)c1 [ostarine],1.02%
9,COc1ccc2c(c1)C(C(=O)N(Cc1ccc(N(C)C)cc1)c1ccc(C(C)C)cc1)CCC2 (stereo not given),3.26%
10,CCS(=O)(=O)CCn1c([N+](=O)[O-])cnc1C [tinidazole],1.02%
11,CCOc1ccccc1OC(c1ccccc1)C1CNCCO1 (stereo not given) [reboxetine],0.81%
12,CCNC(=O)CCC/C=C\C[C@@H]1[C@@H](/C=C/[C@@H](O)CCc2ccccc2)[C@H](O)C[C@@H]1O [bimatoprost],-0.15%
13,CCOC(=O)c1ncc2[nH]c3cccc(OC(C)C)c3c2c1C,3.11%
14,Cn1c(=O)c2c(ncn2CCOC(=O)C(C)(C)Oc2ccc(Cl)cc2)n(C)c1=O [etofylline-clofibrate],1.68%
15,COc1ccc2cc1Oc1ccc(cc1)C[C@H]1c3c(cc4c(c3Oc3cc5c(cc3OC)CCN(C)[C@@H]5C2)OCO4)CCN1C [cepharanthine],-1.35%
16,COc1cc(C(=O)N(CC[C@H]2CCCN2C)C/C(C)=C/c2ccccc2F)cc(OC)c1OC (racemic),1.94%
17,CC(C)(C)c1cc(C(C)(C)C)c2c(c1)C(O)(C(F)(F)F)C(=O)O2 (racemic),4.61%
18,O=C(O)Cn1c2c(c3cc(F)ccc31)CN(C(=O)c1cccc3ccccc13)CC2 [setipiprant],-0.37%
19,O=c1[nH]c(CCl)nc2sc3c(c12)CCCC3,-1.12%
20,O=C(Nc1ccc(C(=O)O)c(O)c1)c1ccccc1 [benzoylpas],0.45%

row,Structure (SMILES),inhibition of SARS-CoV-2 cytopathic effect
1,C/C(=N\c1ccccc1N)c1c(C)cc(=O)n(O)c1O,-1.91%
2,CNC(=O)c1c(I)c(C(=O)NCC(=O)Nc2c(I)c(C(=O)O)c(I)c(C(=O)NCCO)c2I)c(I)c(N(C)C(C)=O)c1I [ioxaglic-acid],1.47%
3,O=C(O)CCC(=O)OC[C@@H](NC(=O)C(Cl)Cl)[C@H](O)c1ccc([N+](=O)[O-])cc1 [chloramphenicol-sodium-succinate],2.32%
4,CC(C)(C#N)c1ccc(N2C(=O)OCc3cnc4ccc(-c5cnc6ccccc6c5)cc4c32)cc1,2.65%
5,Cc1ccc2c(-c3ccccc3)nc(=O)n(C(C)C)c2c1 [proquazone],-1.31%
6,Cc1cccc(NC(=O)N[C@@H]2N=C(c3ccccc3)c3ccccc3N(C)C2=O)c1,0.28%
7,C[C@@H]1CN(c2c(F)c(N)c3c(=O)c(C(=O)O)cn(C4CC4)c3c2F)C[C@H](C)N1 [sparfloxacin],0.77%
8,CO[C@@H]1[C@@H](O[C@@H]2O[C@H](C)[C@@H](O[C@H]3C[C@@](C)(O)[C@@H](OC(=O)CC(C)C)[C@H](C)O3)[C@H](N(C)C)[C@H]2O)[C@@H](CC=O)C[C@@H](C)[C@@H](O)/C=C/C=C/C[C@@H](C)OC(=O)C[C@H]1OC(C)=O [josamycin],-2.91%
9,CCN1CCC[C@H]1CNC(=O)c1c(OC)ccc(Br)c1OC [remoxipride],0.28%
10,CC(C)CC(=O)N[C@H](C(=O)N[C@H](C(=O)N[C@@H](CC(C)C)[C@@H](O)CC(=O)N[C@@H](C)C(=O)N[C@@H](CC(C)C)[C@@H](O)CC(=O)O)C(C)C)C(C)C [pepstatin],-0.17%
11,COc1cc2c(cc1OC)[C@@H](Cc1cc(OC)c(OC)c(OC)c1)[N+](C)(CCCOC(=O)CC/C=C/CCC(=O)OCCC[N+]1(C)CCc3cc(OC)c(OC)cc3[C@H]1Cc1cc(OC)c(OC)c(OC)c1)CC2 (stereo not given in full) [mivacurium],2.74%
12,COc1cc2ncnc(Nc3ccc(Cl)cc3F)c2cc1OC,-1.55%
13,Cn1nnc(-c2ccc(-c3ccc(N4C[C@H](CO)OC4=O)cc3F)cn2)n1 [tedizolid],-1.69%
14,CCc1c(-c2ccccc2)c(-c2ccccc2)nn1-c1ccccc1-c1cccc(OCC(=O)O)c1,0.2%
15,COc1cc2c(cc1Cc1cccc(Cl)c1F)c(=O)c(C(=O)O)cn2[C@H](CO)C(C)C [elvitegravir],1.54%
16,Cc1ccc2c(c1)[C@]13CCCC[C@@H]1[C@H](C2)N(C)CC3 [dimemorfan],0.04%
17,COC(=O)N[C@H](C(=O)N1CCC[C@H]1c1ncc(-c2ccc(-c3ccc(-c4cnc([C@@H]5CCCN5C(=O)[C@@H](NC(=O)OC)C(C)C)[nH]4)cc3)cc2)[nH]1)C(C)C [daclatasvir],-0.71%
18,COC(=O)Nc1nc2cc(C(=O)c3ccccc3)ccc2[nH]1 [mebendazole],-0.07%
19,c1ccc(CN(CC2=NCCN2)c2ccccc2)cc1 [antazoline],-2.58%
20,C[C@]12C=CC(=O)C=C1CC[C@@H]1[C@@H]2[C@@H](O)C[C@@]2(C)[C@H]1CC[C@]2(O)C(=O)COC(=O)CCC(=O)O [prednisolone-hemisuccinate],3.44%
